Experimental data: PubChem BioAssay (NCATS)
Inconclusive results are not listed. A call without a number means that no potency is given here. Active and inactive are the calls of the source. Unless noted, calls follow the shape of the dose curve; as a rule, active = well fitted curve in the direction sought with a large enough effect; inconclusive = small, poorly fitted or top-dose-only effect, or another doubt; inactive = no such curve, though single readings can be large; an effect the other way counts as inactive or inconclusive.

Legend:
[1] = target: Mitogen-activated protein kinase 10 (Mus musculus) (UniProt Q61831); experiment: JNK3 AlphaScreen Assay (AID 530; active = well fitted curve in either direction with a large enough effect, not every such curve was filed as active;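 also: kinase came from lysate of stimulated human HepG2 cells; signal reports phosphorylation of biotinylated GST-cJun 1-79 at Ser73 with 10 µM ATP; series mostly up to about 57 µM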)
Outline: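 Inhibitors reduce antibody binding to phosphorylated biotin-cJun, lowering AlphaScreen luminescence. Lysates from HepG2 cells pre-activated by IL-1beta plus TNF-alpha supplied JNK3; compounds were titrated.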

[2] = target: Cytochrome P450 3A4 (Homo sapiens) (UniProt P08684); experiment: qHTS Assay for Inhibitors and Substrates of Cytochrome P450 3A4 (AID 884); also: nearly all actives have a fitted effect of over 50% in size; also: potency is read from the fitted curve at half-maximal effect
Outline: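 20 nM human CYP3A4 with 25 uM Luciferin-PPXE (at KM) in 200 mM KPO4, preincubated 10 min with compound; NADPH regeneration started a 60 min RT reaction. Luciferin detected by luminescence, normalized to 57 uM ketoconazole as full inhibition.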

[3] = target: Cytochrome P450 3A4 (Homo sapiens) (UniProt P08684); experiment: qHTS Assay for Activators of Cytochrome P450 3A4 (AID 885); also: nearly all actives have a fitted effect of over 65% in size
Outline: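 Signal was normalized against complete inhibition by 57 uM ketoconazole. The reaction used 20nM CYP3A4 with 25uM Luciferin-PPXE, 10-min compound preincubation and a 60-min NADPH-supported step at RT.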

Cytochrome P450 3A4 (Homo sapiens), sequence (P08684 whole entry, looked up): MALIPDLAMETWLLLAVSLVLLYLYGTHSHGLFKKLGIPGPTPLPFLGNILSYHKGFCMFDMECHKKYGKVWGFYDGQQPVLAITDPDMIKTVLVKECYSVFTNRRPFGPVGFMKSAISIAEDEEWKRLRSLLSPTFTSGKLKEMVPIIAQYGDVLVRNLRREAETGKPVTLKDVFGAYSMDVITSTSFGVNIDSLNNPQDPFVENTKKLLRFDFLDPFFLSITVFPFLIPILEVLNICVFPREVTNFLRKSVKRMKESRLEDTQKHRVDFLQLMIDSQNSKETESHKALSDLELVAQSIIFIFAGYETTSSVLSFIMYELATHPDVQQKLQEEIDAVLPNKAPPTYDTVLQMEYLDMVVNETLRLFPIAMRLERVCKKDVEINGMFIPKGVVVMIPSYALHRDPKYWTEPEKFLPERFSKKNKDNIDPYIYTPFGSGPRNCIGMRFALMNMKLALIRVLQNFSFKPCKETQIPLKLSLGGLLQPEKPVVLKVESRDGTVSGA

| SMILES | outcome [1] | Potency [2] | Potency [3] |
| --- | --- | --- | --- |
| CCCCCCN(C(=O)CCCCCN1C(=O)NC(c2ccc(-c3ccccc3)cc2)C(C(=O)OCc2ccccc2)=C1C)C(C(=O)NCCCC)c1ccc(-c2ccccc2)cc1 (stereo unspecified) | inactive | inactive |  |
| C/C(=C\[C@@H](NP(=O)(c1ccccc1)c1ccccc1)c1ccccc1)CO[Si](c1ccccc1)(c1ccccc1)C(C)(C)C | inactive | 2 µM (active) |  |
| CC(C)CC1(C(=O)O)C=CCN1C(=O)c1ccccc1 (stereo unspecified) | inactive | inactive |  |
| COC(=O)c1ccc(C(NC(=O)OCc2ccccc2)/C(=C/[C@@H](C)C(=O)NCc2cc(F)cc(F)c2)c2cccnc2)cc1 (stereo partly specified) | inactive | 1.58 µM (active) | inactive |
| CC(=O)N1[C@H](C)C=C[C@]1(Cc1ccccc1)C(=O)NCc1cc(F)cc(C(F)(F)F)c1 | inactive | 3.16 µM (active) | inactive |
| CC(C)(C)[Si](OCC[C@@H]1C[C@@]1(C)[C@@H](NP(=O)(c1ccccc1)c1ccccc1)c1ccccc1)(c1ccccc1)c1ccccc1 | inactive | 12.6 µM (active) | inactive |
| CC(Cc1ccccc1)C(=O)N[C@@H](CO)Cc1ccccc1 (stereo partly specified) | inactive | 15.8 µM (active) | inactive |
| COC(=O)[C@@]1(Cc2ccccc2)C=C[C@@H](C)N1C(C)=O | inactive | inactive |  |
| COCCNC(=O)C1(C)C=CC2(CCCCC2)N1C(=O)c1ccccc1 (stereo unspecified) | inactive | 15.8 µM (active) | inactive |
| C[C@@H]1C=C[C@](Cc2ccccc2)(C(=O)O)N1C(=O)c1ccccc1 | inactive | inactive |  |
| CC1(C(=O)NCCCNc2ncc(C(F)(F)F)cc2Cl)C=CC2(CCCCC2)N1C(=O)c1ccccc1 (stereo unspecified) | inactive | 7.94 µM (active) | inactive |
| COC(=O)c1ccc(C(NC(=O)OCc2ccccc2)/C(=C/[C@@H](C)C(=O)NCc2ccc(S(C)(=O)=O)cc2)c2cccnc2)cc1 (stereo partly specified) | inactive | 2 µM (active) | inactive |
| COC(=O)[C@@H]1C[C@H]1[C@@H](NC(=O)c1ccc(Br)cc1)c1ccccc1 | inactive | 25.1 µM (active) | inactive |
| COC(=O)c1ccc(C(/C=C/[C@@H](C)C(=O)N(C)Cc2ccccc2)NC(=O)OCc2ccccc2)cc1 (stereo partly specified) | inactive | 1.58 µM (active) | inactive |
| COC(=O)c1ccc(C(NC(=O)OCc2ccccc2)/C(F)=C/[C@@H](C)C(=O)NCc2ccc(-c3ccccc3)cc2)cc1 (stereo partly specified) | inactive | 3.98 µM (active) | inactive |
| CCCCNC(=O)C(c1ccc(OCC(=O)OC)c(C(=O)OC)c1)N(Cc1ccccc1)C(=O)CCCCCN1C(=O)NC(c2ccc(-c3ccccc3)cc2)C(C(=O)OCc2ccccc2)=C1C (stereo unspecified) | inactive | 5.01 µM (active) |  |

| SMILES | outcome [1] | Potency [2] | Potency [3] |
| --- | --- | --- | --- |
| CC(=O)N1[C@H](Cc2ccccc2)C=C[C@]1(C)C(=O)NCc1ccc(C)o1 | inactive | 7.94 µM (active) | inactive |
| CC(=O)N1[C@H](C)C=C[C@]1(Cc1ccccc1)C(=O)NCc1ccc(C)o1 | inactive | 5.01 µM (active) | inactive |
| CCCCCCN(C(=O)CCCCCN1C(=O)NC(c2ccc(-c3ccccc3)cc2)C(C(=O)OCc2ccccc2)=C1C)C(C)C(=O)NCCCC (stereo unspecified) | inactive | 3.16 µM (active) | inactive |
| CC(=O)N1[C@H](Cc2ccccc2)C=C[C@]1(C)C(=O)NCc1ccccn1 | inactive | inactive |  |
| C[C@]1(C(=O)NCCN2CCOCC2)C=C[C@@H](Cc2ccccc2)N1C(=O)c1ccccc1 | inactive | 7.94 µM (active) | inactive |
| CC(=O)N1C2(C=CC1(C)C(=O)NCCN1CCOCC1)CCCCC2 (stereo unspecified) | inactive | 10 µM (active) | inactive |
| CC1(C(=O)NCCc2c[nH]c3ccccc23)C=CCN1C(=O)c1ccccc1 (stereo unspecified) | inactive | 10 µM (active) | inactive |
| COC(=O)c1ccc(C(NC(=O)OCc2ccccc2)/C(=C/[C@@H](C)C(=O)Nc2ccccc2)c2cccnc2)cc1 (stereo partly specified) | inactive | 1.58 µM (active) | inactive |
| COC(=O)c1ccc(C(NC(=O)OCc2ccccc2)/C(=C/[C@@H](C)C(=O)NCc2ccc(OC)c(O)c2)c2cccnc2)cc1 (stereo partly specified) | inactive | 2.51 µM (active) | inactive |
| CC1(C(=O)O)C=CCN1C(=O)c1ccccc1 (stereo unspecified) | inactive | inactive |  |
| COC(=O)c1ccc(C(/C=C/[C@@H](C)C(=O)NCCc2c[nH]c3ccccc23)NC(=O)OCc2ccccc2)cc1 (stereo partly specified) | inactive | 3.16 µM (active) | inactive |
| C[C@]1(C(=O)NCCCNc2ncc(C(F)(F)F)cc2Cl)C=C[C@@H](Cc2ccccc2)N1C(=O)c1ccccc1 | inactive | 3.16 µM (active) | inactive |
| CCC[C@@H]1C[C@@]1(CCC)[C@@H](NC(=O)Oc1ccccc1)c1ccc(C(=O)OC)cc1 | inactive | 15.8 µM (active) | inactive |
| Cc1nc(NCCO)c2nc(-c3ccccc3)n(CCN(C)C)c2n1 | inactive | inactive |  |
| CC(=O)N1[C@H](Cc2ccccc2)C=C[C@]1(C)C(=O)NCCN1CCOCC1 | inactive | 15.8 µM (active) | inactive |
| CCCCCCN(C(=O)CCCCCN1C(=O)NC(C2CC2)C(C(=O)OCc2ccccc2)=C1C)C(C(=O)NCCCC)c1ccc(OCC(=O)OC)c(C(=O)OC)c1 (stereo unspecified) | inactive | 3.98 µM (active) |  |
